# According to the antibiotic and cytotoxicity screens of Wong et al. (2023):
# The whole screen tested about 39,000 compounds, of which about 3,300 (8.5%) were called active. The sample holds actives, similar compounds and a random draw of the others, so the mix is not that of the screen.
# Tested on: HepG2
# Assay: cytotoxicity call (relative viability < 0.9)
# Details: 10 µM
row,SMILES,cytotoxicity call
1,COc1ccc2c3c([nH]c2c1)[C@@H](CO)N(Cc1ccc(cc1)Cl)C[C@]13CCN(CC1)Cc1nccs1,inactive
2,C[C@@H]1CCCCO[C@@H](CN(C)C(=O)c2ccncc2)[C@H](C)CN([C@H](C)CO)C(=O)c2cc(NS(=O)(=O)c3cn(C)cn3)ccc2O1,inactive
3,CN1CCN(C(=O)C[C@H]2CC[C@H]3[C@@H](COC[C@@H](O)CN3C(=O)C3CC3)O2)CC1,inactive
4,C[C@H](CO)N1C[C@H](C)[C@H](CN(C)Cc2ccc(C(F)(F)F)cc2)Oc2ccc(NC(=O)CCCCCC(=O)Nc3ccccc3N)cc2C1=O,inactive
5,O=C1N[C@@H](CC(=O)N2CCN(CCc3ccncc3)CC2)C(=O)Nc2ccccc21,inactive
6,O=C(NC(Cc1cc(=O)[nH]c2ccccc12)C(=O)O)c1ccc(Cl)cc1 (stereo unspecified),active
7,C[C@@H]1CN([C@H](C)CO)C(=O)c2cc(NC(=O)Cn3cnnn3)ccc2O[C@H]1CN(C)C(=O)Nc1cccc2ccccc12,active
8,COc1cc(C=Cc2ccc(O)cc2)cc(OC)c1,active
9,C[C@H]1CN([C@@H](C)CO)C(=O)Cc2cc(NC(=O)CCC(F)(F)F)ccc2O[C@@H]1CN(C)S(=O)(=O)c1ccccc1,inactive
10,C[C@H](CO)N1C[C@H](C)[C@@H](CN(C)Cc2ccc3c(c2)OCO3)OCCCC[C@H](C)Oc2ccc(NC(=O)Nc3ccc(F)cc3)cc2C1=O,active
11,C[C@H]1CN([C@@H](C)CO)S(=O)(=O)c2ccc(Br)cc2O[C@@H]1CN(C)C(=O)Nc1ccc2c(c1)OCO2,inactive
12,C[C@@H]1CN([C@@H](C)CO)S(=O)(=O)c2ccc(C#CCN(C)C)cc2O[C@H]1CN(C)S(=O)(=O)c1cccc(F)c1,inactive
13,C[C@@H]1CN([C@H](C)CO)C(=O)c2cc(NS(=O)(=O)c3cccs3)ccc2O[C@@H](C)CCCCO[C@H]1CN(C)Cc1ccc(C(F)(F)F)cc1,active
14,O=C(C[C@H]1CC[C@H](NC(=O)c2cccnc2)[C@H](CO)O1)NCCN1CCCCC1,inactive
15,Cc1ccc(S(=O)(=O)Nc2ccc3c(c2)C(=O)N([C@@H](C)CO)C[C@H](C)[C@@H](CN(C)C(=O)C2CCCCC2)OCCCC[C@@H](C)O3)cc1,active
16,C[C@H](CO)N1C[C@H](C)[C@@H](CN(C)C(=O)Nc2cccc3ccccc23)Oc2c(NS(=O)(=O)c3cccs3)cccc2C1=O,inactive
17,CC1(C)CCC2=C(O1)C(=O)c1ccccc1C2=O [alpha-LAPACHONE ],inactive

row,SMILES,cytotoxicity call
1,O=C(C[C@H]1C=C[C@@H](NS(=O)(=O)c2ccc(F)cc2)[C@@H](CO)O1)NCc1ccc(Cl)c(Cl)c1,inactive
2,C[C@@H]1CN([C@@H](C)CO)S(=O)(=O)c2ccc(C#CC3CCCCC3)cc2O[C@@H]1CN(C)C(=O)Cc1ccncc1,inactive
3,C[C@@H]1CCCCO[C@H](CN(C)Cc2ccc(C(=O)O)cc2)[C@@H](C)CN([C@H](C)CO)C(=O)c2cc(NC(=O)Nc3ccccc3)ccc2O1,inactive
4,COc1ccc(NC(=O)N(C)C[C@@H]2OCCCC[C@H](C)Oc3ccc(NS(=O)(=O)c4ccc(Cl)cc4)cc3C(=O)N([C@@H](C)CO)C[C@@H]2C)cc1,inactive
5,C[C@@H]1CN([C@H](C)CO)C(=O)Cc2cc(NS(=O)(=O)c3ccccc3)ccc2O[C@H]1CN(C)Cc1ccc(-c2ccccc2)cc1,inactive
6,NNC(=O)c1cccc(C(=O)NO)c1,inactive
7,CN(C)CCOC(=O)COc1ccc(Cl)cc1.Cl,inactive
8,COc1ccc(NC(=O)N2CCCCN3[C@H](CN(C)C(C)=O)[C@H](c4ccc(C#Cc5ccccc5)cc4)[C@@H]3C2)cc1,active
9,C[C@@H]1CCCCO[C@H](CN(C)Cc2ccc3c(c2)OCO3)[C@H](C)CN([C@H](C)CO)C(=O)c2cc(NS(=O)(=O)c3ccc(F)cc3)ccc2O1,inactive
10,C[C@H]1CN([C@@H](C)CO)C(=O)c2cc(C#CC3(O)CCCC3)cnc2O[C@H]1CN(C)C(=O)Cc1ccccc1,inactive
11,CNCc1cc2ccccc2s1,inactive
12,COc1ccc(CN(C)C[C@@H]2OCCCC[C@@H](C)Oc3ccc(NS(=O)(=O)c4ccc(F)cc4)cc3C(=O)N([C@@H](C)CO)C[C@H]2C)cc1,inactive
13,C[C@H]1CN([C@@H](C)CO)C(=O)c2cc(C#Cc3ccccc3F)cnc2O[C@H]1CN(C)C(=O)C1CCOCC1,inactive
14,C[C@@H]1CN([C@H](C)CO)S(=O)(=O)c2ccc(C#CC3CC3)cc2O[C@H]1CN(C)C(=O)Cc1ccncc1,inactive
15,C[C@@H]1CN([C@H](C)CO)C(=O)c2cc(-c3cncnc3)cnc2O[C@@H]1CN(C)C(=O)CN1CCOCC1,inactive
16,Cc1ccc(S(=O)(=O)N(C)C[C@@H]2Oc3c(NC(=O)Nc4cccc5ccccc45)cccc3C(=O)N([C@@H](C)CO)C[C@H]2C)cc1,inactive
17,C[C@H]1CN([C@@H](C)CO)C(=O)c2cc(NC(=O)Cn3cnnn3)ccc2O[C@H]1CN(C)CC1CCCCC1,inactive
